Screens: PubChem, several laboratories
Shown are actives, neighbours in structure and some others; about 4.7% of the full set was active somewhere.
Plk1 PBD FP = inhibitors of human Plk1 polo box domain binding | AID 693 | inhibition, %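 (tested at about 20 µM)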 | 97,000 tested, 0.13% active | Plk1 PBD phosphopeptide binding, fluorescence polarization; in the data active means inhibition above about 34%, passing the limit was not always enough
Target sequence (P53350 whole entry, looked up, the tested form may be a part): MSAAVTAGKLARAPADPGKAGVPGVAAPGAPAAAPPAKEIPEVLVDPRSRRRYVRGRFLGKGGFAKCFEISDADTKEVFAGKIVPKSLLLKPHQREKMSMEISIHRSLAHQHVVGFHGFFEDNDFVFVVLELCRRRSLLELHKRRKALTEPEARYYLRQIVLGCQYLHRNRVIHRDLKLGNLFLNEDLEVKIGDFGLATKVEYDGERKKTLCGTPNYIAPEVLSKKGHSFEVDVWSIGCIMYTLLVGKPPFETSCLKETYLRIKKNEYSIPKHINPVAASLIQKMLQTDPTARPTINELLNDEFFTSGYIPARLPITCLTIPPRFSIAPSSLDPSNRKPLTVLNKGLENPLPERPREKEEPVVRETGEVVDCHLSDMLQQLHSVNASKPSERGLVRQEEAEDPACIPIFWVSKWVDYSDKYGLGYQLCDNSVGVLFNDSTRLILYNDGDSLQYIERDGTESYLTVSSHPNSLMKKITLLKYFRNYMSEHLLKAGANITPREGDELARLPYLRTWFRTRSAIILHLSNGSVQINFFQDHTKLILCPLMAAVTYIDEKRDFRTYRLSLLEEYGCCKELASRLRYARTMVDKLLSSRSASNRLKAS
hDAT+cocaine = modulates human dopamine transporter uptake under cocaine | Q01959 | B-score at 10 µM | 110,000 tested, 1.3% active | LLC-PK1 hDAT cells, [14C]-dopamine uptake with cocaine IC80; actives deviate in either direction;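 active means Z score or B-score, a plate-position-corrected score, falls beyond the plate's 99.7% confidence bounds, in either direction; inactive means both scores lie inside the 99.7% bounds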;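 further: scored against the spread of the other compound wells on the same plate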
Pyk2 oligo antag = Pyk2 (human) oligomerization antagonism; z-score (the deposit names both 25 µM and 10 µM); Q293 cells, Pyk2 FERM NanoBiT luminescence; hits give low values; 99,000 tested, 0.83% active; Q14289; AID 1347419;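 active means Z-score of -3 or lower, scaled per plate to the spread of control and sample wells; inactive means z-score above -3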;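 further: negative z-score means lost luminescence so less FERM oligomerization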
Cav32 inh = human Cav3.2 channel inhibition, primary screen | O95180 | Cav3.2-expressing cells, Fluo-4 calcium fluorescence FDSS; hits give low values | B-score at 10 µM | 100,000 tested, 4% active;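 active means single-dose well whose peak fluorescence ratio is a statistical outlier from its plate by either plate-standardised score or position-corrected B-score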
sdo1 growth = restores growth of sdo1-depleted yeast; S. cerevisiae sdo1-depleted JHY4D growth rescue, OD600 30 h; hits give high values; pdr5 snq2 efflux-pump mutant strain; z-score at 10 µM; AID 817; 140,000 tested, 0.21% active;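 active means z-score above 3 at both the 24 hr and the 30 hr optical density reads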;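 further: z-score against mean and SD of all compound wells on the same plate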
PLK1 kinase inh = blocks human PLK1 kinase activity. recombinant PLK1 kinase, TR-FRET peptide phosphorylation. inhibition, % at 10 µM. AID 619. 97,000 tested, 0.53% active. P53350;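 active means inhibition of 50% or more in the single-concentration screen; inactive means inhibition below 50%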;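 further: 0% = DMSO max control and 100% = H-89 dihydrochloride min control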
The depositor's hits bear a star; . = no result given.

SMILES	Plk1 PBD FP	hDAT+cocaine	Pyk2 oligo antag	Cav32 inh	sdo1 growth	PLK1 kinase inh
COc1ccccc1C(=O)N/C(=C\c1ccc(Br)cc1)C(=O)NCCO	-16	0.3	-0.26	0.46	0.85	-6
COc1ccc(OC)c(Nc2cc(-c3ccccc3)nc(N)n2)c1	-6	0.97	.	-4.5*	-1.4	-9
COc1ccc(N2C(=O)N(Cc3cccc(F)c3)c3ccccc3S2(=O)=O)cc1	.	1.2	.	-3.5	.	.
O=C(c1ccco1)N(Cc1ccc([N+](=O)[O-])cc1)c1ccc(Cl)cc1	4	0.56	-0.39	-6.9*	-0.25	-1
Cc1cc2cc(C(c3nnnn3Cc3ccco3)N3CCc4ccccc43)c(=O)[nH]c2cc1C (stereo not given)	-3	-1	0.47	-2	-0.99	-4
CC(C)Cn1c(SCC(=O)NC(=O)NC2CCCC2)nc2ccccc21	16	0.71	-3.4*	-2.3	-0.66	1
Cc1ccc(NC(=O)Cn2c(=O)n(CCCC(=O)NCc3ccco3)c(=O)c3ccccc32)cc1	0	-0.32	-3.1*	0.1	-0.68	5
O=C1CC(c2ccncc2)c2cc3c(cc2N1)OCCO3 (stereo not given)	-2	0.011	-0.15	0.52	0.7	-11
Cc1nc2sccn2c(=O)c1CCN1CCC(=C(c2ccccc2)c2ccc(F)cc2)CC1	.	-3.5*	.	-4.2	-1.5	.
O=C1c2ccsc2SCCN1Cc1c(Cl)cccc1Cl	-2	0.053	-0.91	-5.6*	-1.4	-12
CC(C(=O)N1c2ccccc2CCc2ccccc21)n1nnc(-c2ccc(N(C)C)cc2)n1 (stereo not given)	-18	1.4	-0.69	-5.5*	-0.85	-11
O=C(Nc1cc(Cl)cc(Cl)c1)c1cnn2cccnc12	3	-1.2	-0.05	-0.43	0.7	16
CCOC(=O)C1CCN(C(=O)c2sc3ncnc(N4CCC(C)CC4)c3c2C)CC1	14	2.5*	-0.06	-1.4	-1	1
N#Cc1c(NC(=O)Cn2cnc3ccccc3c2=O)oc(-c2ccccc2)c1-c1ccccc1	16	-0.47	-1.8	-10*	-0.84	-12
N#Cc1c(NC(=O)CSc2ncccn2)oc(-c2ccccc2)c1-c1ccccc1	-6	-0.084	0.83	.	.	-8
CCCCNC(=O)NC1CCCC1	.	.	.	.	0.73	.
Cc1c(Cl)c([N+](=O)[O-])nn1Cc1ccc(C(=O)N/N=C\c2cccc(Br)c2)o1	-12	-1.1	-1.7	-6.4*	0.99	-8
O=[N+]([O-])c1ccc(Cl)c(S(=O)(=O)N2CCCCCC2)c1	.	.	.	.	0.26	.
CCC[C@@H]1CCCO[C@@](C(=O)NCc2cc(C)n(C)n2)(C(F)(F)F)C1	.	-1.3	.	1.1	.	.
COc1ccc(C2C=C(c3cccs3)Nc3nc(CCCO)nn32)cc1 (stereo not given)	0	0.47	.	-12*	0.89	-5
CCOc1ccc(CN(C)CC(=O)Nc2ccc([N+](=O)[O-])cc2Cl)cc1	.	.	.	.	-0.06	.
CCOc1cc(CN2CCN(c3cccc(C(F)(F)F)c3)CC2)ccc1OC	-11	-0.011	-0.74	-4.4*	-1	-6
CN(NC1CC(=O)N(c2ccccc2)C1=O)c1ccccc1 (stereo not given)	.	.	.	.	-0.74	.
COc1ccccc1NC(=O)N(Cc1ccco1)Cc1cc2c(C)ccc(C)c2[nH]c1=O	-15	2.3	1.3	-6*	-0.95	6
O=C(c1cccc(Br)c1)N1CCN(C(=O)c2cccc(Br)c2)CC1	-21	2.2*	0.29	0.68	0.8	-9
SMILES	Plk1 PBD FP	hDAT+cocaine	Pyk2 oligo antag	Cav32 inh	sdo1 growth	PLK1 kinase inh
CC1=C(C(=O)OCc2ccc3c(c2)OCO3)C(c2ccc(F)cc2)NC(=O)N1 (stereo not given)	-7	-0.36	-2.1	.	-0.87	14
CCN(CC(=O)NCc1cccs1)S(=O)(=O)c1cccc(C(C)=O)c1	11	-7.5*	-0.21	0.016	-0.21	-8
CCCCSc1nc(NCc2ccco2)c2c3c(sc2n1)COC(C)(C)C3	10	0.041	-0.73	-5.7*	-0.51	-4
Cn1cc(C(=O)c2ccc(Cl)cc2Cl)cc1C(=O)N/N=C(\N)COc1cccc(C(F)(F)F)c1	-1	0.25	0.95	-8.4*	0.2	-13
CCN1CCN(c2nc(-c3ccccn3)nc3ccccc23)CC1	-7	-0.072	0.74	0.66	-0.26	-6
Cc1ccc(NC(=O)c2c(C)noc2C)cc1	19	0.36*	2.3	0.27	0.45	-1
CCNC(=O)n1nccc1C(C)Oc1cccc(C(F)(F)F)c1 (stereo not given)	-31	-0.92	-1.4	-1.7	-0.46	-7
CCC(c1nnnn1CC1CCCO1)N(CCN1CCOCC1)Cc1cc2cc(C)ccc2[nH]c1=O (stereo not given)	-33	-1.8*	0.11	0.36	0.38	-12
CCOC(=O)c1c(CSC(=N)N)n(-c2ccc(C)cc2)c2cc(Br)c(OC(C)=O)cc12	-9	1.2	-1.4	-5.6*	-0.81	-3
COc1ccc(/C=N/NC(=O)Cc2csc(Nc3cccc(C(F)(F)F)c3)n2)cc1C	42	3	-0.4	-3.9*	-1.1	-5
COc1ccc(NC(=O)Nc2ccc(N3CCCC3=O)cc2)cc1OC	.	-0.2	1.4	1.2	0.09	.
CC(C)N(Cc1nc(-c2ccc(Cl)cc2)no1)C(=O)C(c1ccccc1)c1ccccc1	-22	0.41	-1.2	-4.3*	-1.5	-8
Cc1ccc(C)c(NC(=O)C2C(c3ccccc3)C2(Cl)Cl)c1 (stereo not given)	-5	0.61	-1.1	-4.6*	-0.64	-9
O=c1c2ccccc2nc(SCc2cccc(F)c2)n1Cc1ccco1	7	1.3	-0.33	-3.4	-0.54	-6
Cc1ccc(C)c(NS(=O)(=O)c2cc(C(=O)NCCSC3CCCCC3)ccc2C)c1	1	1	-0.79	-4.5*	-0.93	-10
O=C(Nc1ccc(OCC(=O)N2CCC(Cc3ccccc3)CC2)cc1)c1ccco1	-13	1.1	-0.02	-7.2*	-1.4	-9
Cc1ccc(S(=O)(=O)/N=C(/c2ccc(F)cc2)N2CCCCC2)cc1	.	.	.	.	-0.36	.
CCc1nnc(NC(=O)C2Cc3ccccc3CN2S(=O)(=O)c2ccc(C)cc2)s1 (stereo not given)	6	0.49	-3*	-2.9	-0.69	-12
CCOC(=O)C(NC(=O)Nc1ccc(C(N)=O)cc1)(c1ccccc1)C(F)(F)F (stereo not given)	.	.	.	.	0.05	.
CCCCNC(=O)[C@@H]1CC=C[C@@H]2CCN(Cc3ccc(Cl)c(Cl)c3)C(=O)[C@@H]21	.	1.1	.	-2	.	.
Cc1cc2ncn(-c3ncnc4sc5c(c34)CCCC5)c2cc1C	0	1.6	.	-5.7*	-1.4	-12
Cc1cc(C)cc(NC(=O)Cn2c(=O)oc3cc(S(=O)(=O)N4CC(C)CC(C)C4)ccc32)c1 (stereo not given)	7	0.94	.	-4.3*	1.1	-12
